# Tested on: BMPR2
# Settings: concentration: 1 μM, replicates: in singlicate; n = 1
# 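Also: KINOMEscan kinase panel screen.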
row,Structure (SMILES),%Inh [%]
1,Cc1ccc(NC(=O)c2cccc(C#N)c2)cc1-c1ccc(C(=O)Nc2ccncc2)cc1 [GSK1398463],0
2,CS(=O)(=O)CCNCc1ccc(-c2ccc3ncnc(Nc4ccc(OCc5ccccc5)c(Cl)c4)c3c2)o1.Cl [GW574783],0
3,Fc1ccc(-c2ncn(CCCNCc3ccccc3)c2-c2ccncc2)cc1,16
4,CCc1nc(-c2cccc(C)c2)c(-c2ccnc(NC(=O)c3ccccc3)c2)s1,8
5,c1ccc(-c2ccc3c(-c4ccnc(Nc5ccc6c(c5)OCCO6)n4)cnn3n2)cc1 [GW818941],12
6,CSc1ccc(NC2=C(c3ccccc3Cl)C(=O)NC2=O)cc1 [SB-342411],5
7,FC(F)(F)c1ccc(-c2cc(-c3c[nH]nc3-c3ccccn3)ccn2)cc1 [GW599550],25
8,COc1ccc(NC(=O)Nc2ccc(C)c(-c3ccc(C(=O)Nc4ccncc4)cc3)c2)cc1 [GSK1398475],0
9,Fc1ccc(Nc2nccc(-c3c(-c4ccc(Cl)cc4)nn4ncccc34)n2)cc1F [GW829058],32
10,Cn1cc(-c2ccc3c(c2)CCN3C(=O)Cc2cccc(C(F)(F)F)c2)c2c(N)ncnc21 [GSK2606414],0
11,O=C(CCO)NCCn1ccc2ncnc(Nc3ccc(Oc4cccc(C(F)(F)F)c4)c(Cl)c3)c21,0
12,CNc1nccc(-c2c(-c3ccc(F)cc3)ncn2CCCN2CCOCC2)n1 [SB-222516],30
13,COC(=O)c1cccc(NC(=O)NCCNc2ccnc(Nc3ccc(F)cc3)n2)c1 [GSK1379883],0
